# Shown are actives, neighbours in structure and some others; about 27% of the full set was active somewhere.
# CYP2C19 inhib: human CYP2C19 inhibition; inhibition, % at 5 µM; 96,000 compounds, 21% hits; P33261; CYP2C19 Supersomes, luciferin-H EGE luminescence, 30 min; AID 778;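 active = CYP2C19 inhibition above a set limit at 5 µM in the primary screen, cut at about 50% in these data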;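 note: plate controls were negative control wells for no effect and 2.5 mM tranylcypromine positive control for full effect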
# PTK2B oligo ant: antagonists of human Pyk2 oligomerization; Q293 cells, Pyk2 FERM NanoBiT luminescence; stronger effect = lower value; z-score (the deposit names both 25 µM and 10 µM); 99,000 compounds, 0.83% hits; AID 1347419;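 active = Z-score of -3 or lower, scaled per plate to the spread of control and sample wells; inactive = z-score above -3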;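 note: negative z-score means lost luminescence so less FERM oligomerization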
# CYP2C9 inh: human CYP2C9 inhibition; P11712; CYP2C9 Supersomes, luciferin-H conversion, luminescence; inhibition, % at 5 µM; 96,000 compounds, 20% hits; AID 777;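 active = blocking of liver enzyme CYP2C9 beyond about 50% at 5 µM, limit read from the data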
# CYP2C9 act: increases human cytochrome P450 2C9 activity | recombinant CYP2C9, luciferin-H conversion, luminescence; stronger effect = higher value; factor 1 = untreated enzyme, 0 = blocked | AID 1024 | 96,000 compounds, 1.4% hits | activation factor at 5 µM | P11712;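 active = activation factor of 2 or more for CYP2C9 at a 5 µM dose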;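 note: 0 = sulfaphenazole-blocked wells and 1 = vehicle-only wells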
# CYP2C19 act: activators of human cytochrome P450 2C19 | P33261 | recombinant CYP2C19, luciferin-H EGE luminescence; stronger effect = higher value; 0 = fully inhibited enzyme, 1 = untreated enzyme | activation factor at 5 µM | 96,000 tested, under 10 active | AID 1025;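 active = activation factor of at least 2 at 5 µM in the primary screen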;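 note: 0 = wells with 2.5 mM tranylcypromine and 1 = vehicle-only wells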
# Cav32 inh: human Cav3.2 channel inhibition, primary screen. 100,000 compounds, 4% hits. B-score at 10 µM. O95180. Cav3.2-expressing cells, Fluo-4 calcium fluorescence FDSS; stronger effect = lower value;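 active = single-dose well whose peak fluorescence ratio is a statistical outlier from its plate by either plate-standardised score or position-corrected B-score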
# * = called active by the depositor; / = not tested or not shown.
SMILES,CYP2C19 inhib,PTK2B oligo ant,CYP2C9 inh,CYP2C9 act,CYP2C19 act,Cav32 inh
O=C(NCc1ccc(Cl)cc1)c1ccc(COCC(F)(F)F)o1,51.4*,-0.63,30.8,0.7,0.5,-2.08
O=S(=O)(NCc1ccccn1)c1ccc2c(c1)OCCO2,83.3*,1.15,-41.5,1.4,0.2,-0.0475
Cc1cccc(NC(=O)CCS(=O)(=O)c2cccc3nsnc23)c1C,8.8,0.19,-12.5,1.1,0.9,0.726
CCCCOP(=O)(c1ccc(N(C)C)cc1)C(O)c1ccccc1F (configuration not stated),33.8,0.61,4.7,1,0.7,-1.22
CCOC(=O)c1c(CN(CC)CC)oc2ccc(OC)cc12,/,0.58,/,/,/,0.222
O=C(CSc1nccc2ccccc12)N1CCN(c2ccccn2)CC1,66.3*,/,-46.0,1.5,0.3,/
Cc1cc(C)c(Cc2c(C)nc3c(C(=O)NCc4ccco4)cnn3c2C)c(C)c1,7.6,0.11,78.5*,0.2,0.9,-0.079
O=C(c1ccccc1/S(=N/S(=O)(=O)c1ccccc1)N1CCOCC1)N1CCOCC1 (configuration not stated),-5.2,1.83,-11.7,1.1,1.1,0.0584
CCCCc1cc(=O)oc2cc(C)cc(O)c12,55.1*,-2.47,68.0*,0.3,0.4,-2.11
Cc1cc(C)n(C(=O)c2ccc(NC(=O)C3COc4ccccc4O3)cc2)n1 (configuration not stated),44.9,0.43,-67.0,1.7,0.6,-4.99
O=C(O)/C=C/C(=O)NNC(=O)c1ccc(Br)cc1,/,0.61,/,/,/,/
COc1ccc(C(=O)Nc2cc(C(F)(F)F)ccc2-n2cncn2)cc1,37.3,-0.49,20.1,0.8,0.6,/
c1ccc(Oc2nc(Oc3ccccc3)nc(N3CCOCC3)n2)cc1,59.5*,-2.15,48.8,0.5,0.4,/
O=C1c2ccccc2C(=O)N1CCc1nc2ccccc2c(=O)n1Cc1ccco1,93.1*,-0.4,80.2*,0.2,0.1,/
COc1ccc(OCC(=O)Nc2ccc(S(=O)(=O)N3CCCCCC3)cc2)cc1,30.3,-1.1,86.4*,0.1,0.7,/
COc1ccc(Cl)cc1NC(=S)NCc1ccccn1,/,1.23,/,/,/,/
OC1CCN(C(c2ccc3ncccc3c2)c2nnnn2C2CCCCC2)CC1 (configuration not stated),-14.3,-0.01,-8.4,1.1,1.1,-0.962
O=[N+]([O-])c1ccc(N2CCN(S(=O)(=O)c3ccc(Cl)cc3)CC2)cc1NCc1cccnc1,4.8,-2.75,53.0*,0.5,1,0.0466
Cc1ccc(CSCC(Nc2ccc(C(=O)O)cc2[N+](=O)[O-])C(=O)O)cc1 (configuration not stated),-13.5,-0.09,93.8*,0.1,1.1,2.63
CC1CCN(c2c(NCc3ccc(C(=O)N4c5ccccc5CC4C)cc3)c(=O)c2=O)CC1 (configuration not stated),/,/,/,/,/,-1.59
O=C(COC(=O)c1ccccc1Nc1ccccc1)c1ccccc1,29.9,-1.28,56.9*,0.4,0.7,/
Fc1ccc(Sc2cc(Cl)c(-c3ccccc3)nn2)cc1,45.4,-3.49*,56.6*,0.4,0.5,-1.6
CN1C(C(=O)NCc2ccc(OC(F)(F)F)cc2)CC2Cn3c(nc4ccccc43)C21 (configuration not stated),/,/,/,/,/,0.11
O=C(c1ccncc1)N1CCN(c2ccc(F)cc2)CC1,91.4*,0.77,31.3,0.7,0.1,0.761
Cc1c(CCO)c(=O)n(-c2ccccc2)n1S(=O)(=O)c1ccc(Cl)cc1,69.9*,-0.03,47.1,0.5,0.3,0.14
SMILES,CYP2C19 inhib,PTK2B oligo ant,CYP2C9 inh,CYP2C9 act,CYP2C19 act,Cav32 inh
CC(C)(C)C(=O)Nc1ccnc(-c2cccnc2)n1,83.2*,/,59.2*,0.4,0.2,1.16
COCCN(Cc1cc2ccc(C)cc2n2nnnc12)Cc1nnnn1C(C)(C)C,/,0.36,/,/,/,0.924
COC(=O)c1sc(NC(=O)c2ccco2)nc1C,7.7,0.77,17.6,0.8,0.9,-0.123
CCOC(=O)C1CCN(CC(O)COc2ccc(C(C)(C)C)cc2)CC1 (configuration not stated),56.0*,-0.19,40.0,0.6,0.4,-1.11
CCOC(=O)C(C#N)C(Cc1ccccc1)c1ccco1 (configuration not stated),91.8*,-0.37,69.8*,0.3,0.1,-1.69
Cc1c(N2C(=O)CS/C2=N\N=C\c2ccc(Br)cc2)c(=O)n(-c2ccccc2)n1C,1.1,0.24,-3.0,1,1,-0.0355
Cc1ccc2c(c1)sc1nc(=O)n(-c3cccc(Cl)c3)c(=O)n12,25.6,1.55,4.4,1,0.7,-0.0338
Cc1nc(SCC(=O)c2cccc([N+](=O)[O-])c2)n[nH]1,38.9,0.33,4.5,1,0.6,/
COc1ccc(OC(=O)c2cccc([N+](=O)[O-])c2)c(C(=O)/C=C/c2cccs2)c1,62.0*,-0.29,74.8*,0.3,0.4,0.716
O=C(c1cc2cc([N+](=O)[O-])ccc2oc1=O)N1CCN(c2ncccn2)CC1,4.7,-0.35,-19.4,1.2,1,0.526
Cc1cc(OCC(=O)Nn2cnnc2)c(C)cc1Br,98.7*,-0.1,89.7*,0.1,0,-0.1
COc1ccc2c(c1)C(C1C(=O)CCCC1=O)c1ccccc1O2 (configuration not stated),3.1,-1.54,64.1*,0.4,1,1.08
CCCC(=O)Nc1ccc2nc(SCC(=O)Nc3nccs3)sc2c1,20.1,0.14,8.4,0.9,0.8,-0.0102
COc1ccc(C(=O)CSc2nc3cccnc3n2C)cc1,/,1.13,/,/,/,0.504
COc1ccccc1C(=O)N(Cc1ccco1)C1CCS(=O)(=O)C1 (configuration not stated),-9.2,0.29,-30.6,1.3,1.1,-1.27
COc1cc(C(=O)N2CCN(S(=O)(=O)c3ccc(F)cc3)CC2)cc(OC)c1OC,43.4,-0.75,15.2,0.8,0.6,-0.904
Cc1onc(-c2ccccc2)c1C(=O)OCC(=O)c1ccccc1,69.3*,-1.81,54.1*,0.5,0.3,-2.37
CCCc1ccc(-c2c(C)sc(N)c2C#N)cc1,30.9,-0.47,67.8*,0.3,0.7,-0.644
COc1cc(-c2nc3n(n2)C(c2ccc(F)cc2)C2=C(CCCC2=O)N3)cc(OC)c1OC (configuration not stated),23.5,-1.83,32.4,0.7,0.8,1.52
O=C(c1cc2ccccc2oc1=O)N(Cc1ccco1)CC1CCCO1 (configuration not stated),12.0,0.96,54.7*,0.5,0.9,-0.181
COc1ccc(C)cc1-n1nnnc1SCc1nc2ccccc2s1,72.8*,-2.75,77.9*,0.2,0.3,/
